# Screening data: PubChem, several laboratories
# p47phox inh: p47phox/p22phox peptide binding inhibitors, primary screen, biochemical, uHTS, NADPH oxidase regulatory subunit. inhibition, % at 24.7 µM. Neutrophil cytosol factor 1 (Homo sapiens), P14598. fluorescence polarization, 2 h. 220,000 compounds, 0.53% hits;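 active = inhibition above about 30%, limit read from the data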;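 note: 0% = p47phox with labelled peptide and 100% = labelled peptide alone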
# Target sequence (P14598 whole entry, looked up): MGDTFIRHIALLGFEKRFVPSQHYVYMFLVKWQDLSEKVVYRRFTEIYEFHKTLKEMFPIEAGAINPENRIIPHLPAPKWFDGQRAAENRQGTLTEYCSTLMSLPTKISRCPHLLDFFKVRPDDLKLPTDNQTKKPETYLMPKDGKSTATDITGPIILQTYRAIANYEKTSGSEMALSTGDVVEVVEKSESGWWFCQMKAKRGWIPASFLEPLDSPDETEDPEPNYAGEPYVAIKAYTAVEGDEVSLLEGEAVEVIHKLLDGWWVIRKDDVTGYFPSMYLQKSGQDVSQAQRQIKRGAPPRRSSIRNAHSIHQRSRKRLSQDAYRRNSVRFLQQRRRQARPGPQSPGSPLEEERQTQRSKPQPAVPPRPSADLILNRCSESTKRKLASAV
# Mcl1 Noxa PPI: Mcl-1/Noxa binding inhibitors, primary screen, biochemical, TR-FRET, 1536-well | Induced myeloid leukemia cell differentiation protein Mcl-1 (Homo sapiens), Q07820 | TR-FRET Mcl-1/Noxa peptide binding, 2 h | 220,000 compounds, 1.5% hits | inhibition, % at 21.7 µM;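 active = compounds that cut the protein-peptide binding signal by more than 50% relative to plate controls in a single-dose test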;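 note: His-tagged Mcl-1 with rhodamine Noxa BH3 peptide and terbium anti-His antibody; 0% = Mcl-1 plus Noxa peptide wells and 100% = peptide-only wells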
# Calpain2 inh: inhibitors of pig calpain II, primary screen, biochemical, fluorogenic peptide substrate, 1536-well | 220,000 compounds, 0.37% hits | AID 1236, 2008 | inhibition, % at 16 µM | purified calpain II, 30 min;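 active = inhibition above about 50%, limit read from the data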
# Bim-Mcl-1: inhibitors of Bim peptide binding to Mcl-1, primary screen, biochemical, bead-based flow cytometry, multiplex; 190,000 compounds, 0.1% hits; inhibition, % at 10 µM; Bim peptide-Mcl-1 binding; AID 1009, 2008; in the data active = inhibition above about 40%;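 note: 0% = no compound tracer wells and 100% = peptide blocker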
# 14-3-3 Bad PPI: inhibitors of 14-3-3 zeta/Bad binding, primary screen, biochemical, TR-FRET, bovine 14-3-3 zeta | TR-FRET 14-3-3zeta/Dy647-pBad peptide displacement, 1 h | inhibition, % at 21.7 µM | 220,000 compounds, 0.71% hits | AID 781, 2007;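 active = inhibition above about 70%, limit read from the data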;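 note: 0% = full 14-3-3 plus peptide FRET controls and 100% = background without 14-3-3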
# Mcl1-Bid inh: Mcl-1/Bid binding inhibitors, primary screen, biochemical, TR-FRET, 1536-well. Induced myeloid leukemia cell differentiation protein Mcl-1 (Homo sapiens), Q07820. TR-FRET Mcl-1/Bid-Dy647 peptide binding. inhibition, % at 21.7 µM. 220,000 compounds, 0.97% hits;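 active = compounds that cut the binding signal by more than half at the single screening dose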;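 note: His-tagged Mcl-1 with europium anti-His antibody binding Bid BH3 peptide; 0% = Mcl-1 plus peptide wells and 100% = peptide-only wells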
# An asterisk follows results filed as active; i = inactive; nt = not tested or not shown; [ ] = remark or other dose. A selection: hits, their analogues and other compounds. The true share with any hit is near 3.4%.
SMILES,p47phox inh,Mcl1 Noxa PPI,Calpain2 inh,Bim-Mcl-1,14-3-3 Bad PPI,Mcl1-Bid inh
Cc1ccc[n+](CC2OCc3ccccc3CO2)c1,-3,2,-24,0,-6,-12
O=C1/C(=C\c2ccco2)CCC/C1=C\c1ccco1,-39,5,-13,2,-13,-69
Nc1cc(S(=O)(=O)N2CCCCC2)ccc1Oc1ccccc1,-13,-3,51*,0,-8,-36
CC1=C2C(CCS2(=O)=O)CC2(C1)C(=O)OC(C)(C)OC2=O (stereo unspecified),-10,24,-13,66*,-6,-11
O=c1cc(CO)oc(C(Nc2ccccn2)c2ccc(F)cc2)c1O (stereo unspecified),-1,62*,-36,0,12,52*
COc1ccc(C(F)(F)F)cc1N/C=C/c1nnnn1-c1ccc2ccccc2c1,-26,-3,-43,nt,0,-17
Cc1cccc(CN(C)CCc2ccccn2)c1,-12,27,-6,-1,45,31
Cc1cccc(-n2c(N)c(C(=O)NCCN3CCOCC3)c3nc4ccccc4nc32)c1,-11,23,i,-2,71*,8
CCCCCCCCc1nnc(NC(=O)c2ccco2)s1,-66,8,-24,-1,40,-15
CC(C)C(c1nnnn1CCc1ccccc1)N1CCOCC1 (stereo unspecified),0,26,14,-1,70*,-11
CCOC(=O)CSc1nc(C2CC2)cc(-c2ccc(Cl)cc2)c1C#N,-7,3,3,-4,6,97*
O=C(CON=C1c2ccccc2-c2ccccc21)NC12CC3CC(CC(C3)C1)C2,-12,-1,13,-2,0,-9
O=C(CNC(=O)c1ccco1)NCC(=O)OCc1ccccc1Br,0,-14,20,43*,-13,-12
COc1ccccc1-c1nnc(SCC(=O)Nc2c(Cl)cccc2Cl)o1,-8,2,-4,3,0,-17
CN(C)c1nc(Nc2ccccc2)nc(N(C)C)n1,-1,12,6,0,80*,13
CCS(=O)(=O)Nc1ccccc1C(N)=O,2,7,-189,0,10,-13
COc1cc2c(c(OC)c1O)C(=O)CO2,-11,15,4,nt,-5,-49
Cc1nc(NC(=O)/C=C/c2ccco2)sc1C,-14,58*,21,-2,-19,-16
CC(C)c1ccc(S(=O)(=O)/N=C2/C=C(Sc3ncn[nH]3)C(=O)c3ccccc32)cc1,50*,105*,13,27,79*[fluorescence artefact?],49
CN(C)S(=O)(=O)c1cccc(NC(=S)N/N=C/c2ccc(O)c(O)c2O)c1,-2,108*,-10,nt,45,-99
O=C(CCc1ccccc1)NNC(=O)C12CC3CC(CC(C3)C1)C2,-9,-11,15,-2,-11,-19
Cn1c(SCC(=O)Nc2ccc3nc(SCC(=O)NC4CC4)sc3c2)nnc1-c1ccccc1,1,12,-54,-2,5,8
COc1cc(/C=C/C(=O)OCC(=O)Nc2ccc(S(N)(=O)=O)cc2)ccc1O,-33,-5,-29,nt,1,-13
C=CCOc1c(CNc2nccs2)cccc1OCC,36*,9,-4,-1,0,-20
Cc1ccc(C(=O)OCC(=O)c2cc(C)n(CC3CCCO3)c2C)cc1 (stereo unspecified),59*,15,-9,1,-9,-13
O=C(Cc1cccs1)N1CCN(S(=O)(=O)c2ccccc2)CC1,-6,14,-20,-2,-7,97*
Nc1nnc(CC(=O)N/N=C/c2cc([N+](=O)[O-])cc(Br)c2O)s1,3,56*,-7,1,8,-56
C=CCn1c(-c2cc(Cl)ccc2OC)n[nH]c1=S,-5,12,-18,-6,11,-11
Cc1cccc(NC(=O)c2ccc([N+](=O)[O-])s2)c1C,-15,6,8,-2,3,4
